A short description of test [1]: Viability qHTS for spleen associated tyrosine kinase inhibitor (SYKi) drug resistant MV4-11 cells (AID 1963824). Further: nearly all actives have a fitted effect of over 35% in size. Put shortly:
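SYK-inhibitor-resistant MV4-11 AML cells were seeded at 500 per well onto compound and cultured 72 hours (37 °C, 5% CO2). CellTiter-Glo was then added, and after 10 min at room temperature, luminescence gave viability.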
A general note: In qHTS, concentration-response curves come from the screen itself.

The nature of test [2]: Quantitative highthroughput screen to assess conditional lethalithy of NOMO1 cells grown in RPMI1640 with dialyzed fetal bovine serum (RPMI+ds) (AID 1963877). Further: nearly all actives have a fitted effect of over 30% in size.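 On Viability: series mostly up to about 46 µM; 100% = DMSO control wells and 0% = empty wells.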 An outline of the steps: (§1)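 Each medium arm—HPLM with 10% dialyzed FBS, or RPMI1640 with 5 mM glucose and 10% untreated or dialyzed FBS—was screened against an 11-point, 3-fold compound titration for 48 h at 37 °C, with CellTiter-Glo luminescence as endpoint.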

A short description of test [3]: Quantitative highthroughput screen to assess conditional lethalithy of SEM cells grown in Human Plasma-Like Medium with dialyzed fetal bovine serum (HPLM+ds) (AID 1963882). Further: nearly all actives have a fitted effect of over 35% in size. On Viability: series mostly up to about 46 µM. An outline of the steps:
as §1

Test [4] can be described thus: Quantitative highthroughput screen to assess conditional lethalithy of SEM cells grown in RPMI1640 with unreated serum (RPMI+s) (AID 1963883). Further: nearly all actives have a fitted effect of over 35% in size.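 On Viability: 100% = DMSO wells and 0% = empty wells without cells.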 Put shortly: as §1
Test [5] can be described thus: Quantitative highthroughput screen to assess conditional lethalithy of SEM cells grown in RPMI1640 with dialyzed fetal bovine serum (RPMI+ds) (AID 1963884). Further: nearly all actives have a fitted effect of over 35% in size.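 On Viability: series mostly up to about 46 µM; 100% = DMSO control wells and 0% = empty wells without cells.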 Put shortly:
as §1

A short description of test [6]: Cellular viability qHTS for adrenocortical cancer (ACC) cell line SW-13 (AID 1963989). Further: nearly all actives have a fitted effect of over 65% in size.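 On activity (max response): cells grown in serum-free medium with ITS supplement; on the % scale 0 is the no-effect control and ±100 the full control effect.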 To be noted: SW-13 ACC cells viability, CellTiter-Glo, 48 h; activity (max response): stronger effect = lower value. An outline of the steps:
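IC50 and maximal-response values come from four-parameter logistic fits of titration data. SW-13 cells in serum-free medium received compounds (up to 46 uM final) for 48 h before CellTiter-Glo luminescence.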

Test [7] in a line: Cellular viability qHTS for adrenocortical cancer (ACC) cell line NCI-H295R (AID 1963990). Further: nearly all actives have a fitted effect of over 60% in size. Put shortly:
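Adrenocortical carcinoma cells, suspended at 300 000 cells/mL in serum-free DMEM plus ITS, rested overnight before pin transfer of compound. After two days' incubation, ATP-dependent luminescence was recorded and curve-fitted.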

The nature of test [8]: Quantitative highthroughput screen to assess conditional lethalithy of NOMO1 cells grown in Human Plasma-Like Medium with dialyzed fetal bovine serum (HPLM+ds) (AID 1963878). Further: nearly all actives have a fitted effect of over 35% in size.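 On Viability: 100% = DMSO wells and 0% = empty wells on each plate.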 Put shortly: as §1
A short description of test [9]: Quantitative highthroughput screen to assess conditional lethalithy of P12 Ichikawa cells grown in Human Plasma-Like Medium with dialyzed fetal bovine serum (HPLM+ds) (AID 1963879). Further: nearly all actives have a fitted effect of over 35% in size. On Viability: series mostly up to about 46 µM. To be noted: Potency: viability. Put shortly: as §1
Test [10] is described as follows: Quantitative highthroughput screen to assess conditional lethalithy of P12 Ichikawa cells grown in RPMI1640 with dialyzed fetal bovine serum (RPMI+ds) (AID 1963880). Further: nearly all actives have a fitted effect of over 35% in size.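 On Viability: 100% = DMSO wells and 0% = empty wells on each plate.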 To be noted: Potency: P12-Ichikawa viability. Put shortly: as §1
Test [11] is described as follows: Quantitative highthroughput screen to assess conditional lethalithy of P12 Ichikawa cells grown in RPMI1640 with untreated serum (RPMI+s) (AID 1963881). Further: nearly all actives have a fitted effect of over 35% in size.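 On Viability: series mostly up to about 46 µM; 100% = DMSO wells and 0% = empty wells without cells.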 The note with it: Potency: viability. Put shortly:
as §1

We go through 22 compounds from PubChem BioAssay (NCATS).

Structures are written as SMILES. “And” between values parts separate entries of the source, which are not always exact repeats. Identical values can stand only once. Records with an inconclusive call do not appear. A number with no mark means an inactive call. The source made the active and inactive calls. The call rests on the fitted dose curve; in most records, active means well fitted curve in the direction sought with a large enough effect; inconclusive means small, poorly fitted or top-dose-only effect, or another doubt; inactive means no such curve, though single readings can be large; an effect the other way counts as inactive or inconclusive.
Potency means the concentration at half of the fitted maximal effect.

`CCS(=O)(=O)Nc1ccc2[nH]c(O)c(C(=Nc3ccc(CN4CCCCC4)cc3)c3ccccc3)c2c1`: the Potency in test [1] was 33.2 nM (active); in [2], 833 nM (active); in test [3] it was 0.0743 µM (active); in [4], 0.0935 µM (active); in test [5] it was 0.0935 µM (active); in test [6], 3.55 µM (active). In test [7], the Potency is 1.26 µM (active).
`O=C(Nc1nc2ccccc2n1CCN1CCOCC1)c1cccc([N+](=O)[O-])c1`: in [1], the Potency is 2630 nM (active). The Potency entry in test [2], in test [8], in test [9], in test [10], in [11] and in test [3] was “inactive” in each case. The Potency entry in test [4], in test [5] and in test [7] was “inactive” throughout. In addition, in test [6], the activity (max response) was 3.94%.
Regarding `CCOC(=O)[C@H](CCc1ccccc1)N[C@H]1CCc2ccccc2N(CC(=O)O)C1=O`, the Potency in test [1] was 16600 nM (active); in [8] it was 16.6 µM (active). For the same compound, the activity (max response) in [6] was -3.37%. Moreover, the Potency entry in test [7] is “inactive”.
For `CN1N=C(N)c2cn([C@@H]3O[C@H](COP(=O)(O)O)[C@@H](O)[C@@H]3O)c3ncnc1c23`, the Potency in test [1] was 74.2 nM (active); in [8] it was 5.26 µM (active); in test [4], 0.0296 µM (active); in test [5] it was 0.0074 µM (active).
`C[N+](C)([O-])CCNc1ccc(NCC[N+](C)(C)[O-])c2c1C(=O)c1c(O)ccc(O)c1C2=O`: the Potency in test [1] was 934 nM (active); in test [9], 1.66 µM (active); in test [11] it was 743 nM (active); in test [3], 1.18 µM (active); in test [4], 0.296 µM (active); in test [5] it was 0.743 µM (active). For the same compound, the Potency entry in [7] is “inactive”.
In the case of `CC(C)(O)CC(=O)NCCn1ccc2ncnc(Nc3ccc(Oc4cccc(C(F)(F)F)c4)c(Cl)c3)c21`, the Potency was 9.2 µM (active) and 6.61 µM (active) in test [1]; 9.35 µM (active) in test [9]; 20.9 µM (active) in test [4]; 14.1 µM (active) in test [6].
For `Cc1ccc(NC(=O)c2ccc3c(c2)OCCO3)cc1NC(=O)c1ccc2nc(OCCN3CCCC3)ccc2c1`, the results for the Potency in test [1] and in test [6] were 22.9 nM (active) and 0.802 µM (active), respectively.
As to `Cn1cncc1[C@@](N)(c1ccc(Cl)cc1)c1ccc2c(c1)c(-c1cccc(Cl)c1)cc(=O)n2C`, the Potency was 2350 nM (active) in [1] and 3.72 µM (active) in test [5]. In addition, the activity (max response) in [6] is -19.2%. Also, in test [7], the Potency entry is “inactive”.
For the compound `CC(C)C(=O)Nc1ccc([N+](=O)[O-])c(C(F)(F)F)c1`, the Potency is 10.6 µM (active) and 18.6 µM (active) in test [1]; 1.87 µM (active) in test [9]; 3.32 µM (active) in [10]; 2090 nM (active) in test [11]. For the same compound, the Potency entry in [3], in test [4], in test [5] and in [7] was “inactive” each time. The activity (max response) in [6] was 15.5%.
Regarding `CS(=O)(=O)N(Cc1ccco1)CC(O)Cn1c2ccccc2c2ccccc21` (stereo not given), the Potency was 16.4 µM (active) and 16.6 µM (active) in test [1]; 18.7 µM (active) in [3]; 14.8 µM (active) in [4]; 5.9 µM (active) in test [5]. The Potency entry in test [7] was “inactive”.
With `CCOC(=O)[C@@]1(CCCCCCOc2ccc(Cl)cc2)CO1`, the Potency in test [1] was 20900 nM (active); in test [4], 11.7 µM (active). Besides, the Potency result in [8] is “inactive”.
As for `NC(=O)Nc1cc(-c2ccc(CN3CCOCC3)cc2)sc1C(N)=O`, the Potency in [1] was 468 nM (active); in [9], 0.118 µM (active); in test [10], 0.118 µM (active); in [11], 118 nM (active); in test [3], 0.132 µM (active); in test [4], 0.118 µM (active). Also, the results for the Potency in test [5] and in test [7] were 0.105 µM (active) and 5.01 µM (active), respectively. For the same compound, the activity (max response) in [6] was -17.8%.
With `Cc1cc(Nc2cc(NC(=O)c3c(Cl)cccc3Cl)ccn2)nc(N)n1`, the Potency in test [1] was 164 nM (active); in test [10], 1.18 µM (active); in test [5] it was 1.05 µM (active); in [7] it was 7.08 µM (active).
For the compound `N=C(N)c1ccc(OCCCCCOc2ccc(C(=N)N)cc2)cc1`, the Potency in test [1] is 4.22 µM (active) and 1.66 µM (active); in [6], 16.4 µM (active) and 15.8 µM (active). The Potency entry in test [9] and in test [10] was “inactive” each time.
With `CCN(CC)CCCCNc1ncc2c(n1)N(C)C(=O)N(c1c(Cl)c(OC)cc(OC)c1Cl)C2`, the Potency was 14800 nM (active) in test [1]; 14.8 µM (active) in test [3]; 13.2 µM (active) in test [4]; 14.8 µM (active) in [5]; 25.1 µM (active) in [6].
As to `C[C@]12CCC(=O)C=C1[C@@H]1C[C@@H]1[C@H]1[C@@H]3[C@@H]4C[C@@H]4[C@@]4(CCC(=O)O4)[C@@]3(C)CC[C@@H]12`, the Potency in test [1] was 21.1 µM (active) and 18.6 µM (active). Moreover, in [6], the activity (max response) was -8.86% and -13.4%.
Regarding `Cc1cc(C(=O)NOCCO)c(Nc2ccc(I)cc2F)n(C)c1=O`, the Potency in [1] was 41.1 nM (active); in test [3], 0.0662 µM (active); in [5], 0.0074 µM (active). Further, the Potency entry in test [9], in [10], in test [4] and in test [7] was “inactive” in each case.
For `Nc1nc(NCCNc2ncc(-n3ccnc3)c(-c3ccc(Cl)cc3Cl)n2)ccc1[N+](=O)[O-]`, the Potency in [1] is 3720 nM (active). In addition, the Potency result in test [9], in test [10], in test [11], in test [3], in [4] and in test [7] was “inactive” each time. Besides, in test [6], the activity (max response) is -10%.
With `CN1CCN(CCOc2cc(OC3CCOCC3)c3c(Nc4c(Cl)ccc5c4OCO5)ncnc3c2)CC1`, the Potency in [1] was 9.2 µM (active) and 9.34 µM (active); in test [9] it was 8.33 µM (active); in test [10], 18.7 µM (active); in [11] it was 29600 nM (active); in [4] it was 6.62 µM (active); in test [5] it was 10.5 µM (active). Besides, the Potency in test [6] was 3.98 µM (active); in test [7], 31.6 µM (active).
For `CCN1CCN(Cc2ccc(-c3cc4c(N[C@H](C)c5ccccc5)ncnc4[nH]3)cc2)CC1`, the Potency in [1] was 1860 nM (active); in test [8], 20.9 µM (active); in test [3] it was 16.6 µM (active); in test [4], 14.8 µM (active); in test [5] it was 18.7 µM (active); in test [6] it was 4.47 µM (active). The Potency in [7] was 31.6 µM (active).
`OC[C@H]1OC(O)C[C@@H](O)[C@H]1O` (stereo not given in full): the Potency entry in [1], in test [10], in test [11], in test [3], in test [4] and in test [5] was “inactive” in each case. In addition, the Potency result in test [7] was “inactive”. Also, the activity (max response) in [6] is 7.09%.
`Nc1nc2c(c(=O)[nH]1)N(C=O)[C@H](CNc1ccc(C(=O)N[C@@H](CCC(=O)O)C(=O)O)cc1)CN2`: the Potency result in test [1], in test [3], in test [4], in [5] and in test [7] was “inactive” in each case. For the same compound, the Potency is 2.96 µM (active) in test [9] and 3.32 µM (active) in test [10]. The activity (max response) in test [6] is 4.65%.
